In the supplement of paper PMC4206461:

Each compound was assayed on Pseudomonas aeruginosa PA14 dppBCDF deletion mutant (assay: respiration area under curve with compound as sole nitrogen source, 24 h (OmniLog AUC (arbitrary units)); higher = more respiration / better utilisation as nitrogen source, active = 2000 or more). Details: plate: PM8.
Protocol: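 Biolog Phenotype MicroArray plates PM6-PM8: each di/tripeptide is the sole nitrogen source. Tetrazolium reduction was read in the OmniLog every 15 min for 24 h at 37°C and summarised as area under the respiration curve (arbitrary units). Values below 2000 count as no respiration. Strain is the dipeptide ABC transporter deletion mutant.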

Compound	respiration area under curve
N[C@@H](Cc1ccc(O)cc1)C(=O)NCC(=O)NCC(=O)O	4900 (active)
